Reference: PubChem BioAssay AID1159580 (chemical genetic matrix, 2015)
“And” between values parts separate entries of the source, which are not always exact repeats. Identical values can stand only once. Among all 5,500 compounds or so, about 2,000 (36%) were called active. About 18% were inconclusive and are not listed. Rule as the data show it: active = normalized growth mostly below about 0.91 (no sharp cut-off); inconclusive = no clear call, values can overlap the other calls; inactive = mostly above about 0.92. The list shows a part of the results.

Assay: chemical genetic growth profiling, strain panel (AID 1159580);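 also: tested at 20 µM; growth read once vehicle control cultures reached saturation at 30 °C; 1 = growth at the plate median or of vehicle wells; lower values mean less growth of the strain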
Conditions: S. cerevisiae deletion strains, growth OD

Measured: normalized growth

O=C(CCCN1CC=C(n2c(=O)[nH]c3ccccc32)CC1)c1ccc(F)cc1
inactive: locus YAL013W, strain DEP1, active compounds read low 0.99 | locus YAL021C, strain ccr4, active compounds read low 0.958 | locus YAL026C, strain drs2, active compounds read low 0.992 | locus YAL030W, strain snc1, active compounds read low 0.988 | locus YBL061C, strain skt5, active compounds read low 0.989 | locus YBR009C, strain hhf1, active compounds read low 0.979 | locus YBR021W, strain FUR4, active compounds read low 0.953 | locus YBR023C, strain chs3, active compounds read low 0.983 | locus YBR171W, strain sec66, active compounds read low 0.963 | locus YBR229C, strain ROT2, active compounds read low 0.949 | locus YBR231C, strain swc5, active compounds read low 0.953 | locus YBR279W, strain paf1, active compounds read low 0.972 | locus YCL011C, strain gbp2, active compounds read low 0.975 | locus YCL016C, strain dcc1, active compounds read low 1 | locus YCL029C, strain bik1, active compounds read low 0.973 | locus YCL069W, strain vba3, active compounds read low 0.992 | locus YCR088W, strain abp1, active compounds read low 1 | locus YDL005C, strain med2, active compounds read low 0.973 | locus YDL035C, strain GPR1, active compounds read low 0.972 | locus YDL040C, strain nat1, active compounds read low 0.992 | locus YDL074C, strain BRE1, active compounds read low 0.984 | locus YDL101C, strain DUN1, active compounds read low 0.976 | locus YDL134C, strain PPH21, active compounds read low 0.983 | locus YDL185W, strain tfp1, active compounds read low 0.991 | locus YDL192W, strain arf1, active compounds read low 0.983 | locus YDR001C, strain nth1, active compounds read low 0.974 | locus YDR069C, strain doa4, active compounds read low 0.952 | locus YDR101C, strain arx1, active compounds read low 0.983 | locus YDR137W, strain rgp1, active compounds read low 0.993 | locus YDR150W, strain NUM1, active compounds read low 0.968 | locus YDR159W, strain sac3, active compounds read low 0.989 | locus YDR162C, strain NBP2, active compounds read low 0.978 | locus YDR195W, strain ref2 0.936 | locus YDR297W, strain sur2, active compounds read low 0.984 | locus YDR318W, strain mcm21, active compounds read low 0.991 | locus YDR334W, strain swr1, active compounds read low 0.976 | locus YDR335W, strain msn5, active compounds read low 0.979 | locus YDR388W, active compounds read low 0.986 | locus YDR392W, strain spt3, active compounds read low 0.994 | locus YDR502C, strain sam2, active compounds read low 0.968 | locus YEL003W, strain gim4, active compounds read low 0.99 | locus YEL037C, strain rad23, active compounds read low 1 | locus YEL061C, strain CIN8 (second series), active compounds read low 0.981 | locus YEL061C, strain CIN8, active compounds read low 0.985 | locus YER015W, strain faa2, active compounds read low 0.969 | locus YER016W, strain bim1, active compounds read low 1.01 | locus YER110C, active compounds read low 0.957 | locus YER111C, strain swi4, active compounds read low 0.975 | locus YER155C, strain BEM2 (second series), active compounds read low 0.929 | locus YER155C, strain BEM2, active compounds read low 0.996 | locus YER167W, strain BCK2, active compounds read low 0.982 | locus YFR010W, strain ubp6, active compounds read low 0.993 | locus YGL078C, strain dbp3, active compounds read low 0.976 | locus YGL086W, strain mad1, active compounds read low 0.976 | locus YGL167C, strain pmr1, active compounds read low 0.979 | locus YGL173C, strain kem1, active compounds read low 1 | locus YGL227W, strain vid30, active compounds read low 0.953 | locus YGL240W, strain doc1, active compounds read low 0.953 | locus YGL248W, strain PDE1, active compounds read low 0.982 | locus YGL253W, strain hxk2, active compounds read low 0.981 | locus YGR078C, strain PAC10, active compounds read low 0.985 | locus YGR135W, strain pre9, active compounds read low 0.968 | locus YGR229C, strain SMI1, active compounds read low 0.992 | locus YGR252W, strain gcn5, active compounds read low 0.906 | locus YHR013C, strain ard1, active compounds read low 1.01 | locus YHR027C, strain rpn1, active compounds read low 0.977 | locus YHR030C, strain SLT2, active compounds read low 0.991 and 0.98 | locus YHR079C, strain IRE1 (second series), active compounds read low 0.989 | locus YHR079C, strain IRE1, active compounds read low 0.971 | locus YHR094C, strain hxt1, active compounds read low 0.994 | locus YHR129C, strain ARP1, active compounds read low 0.994 | locus YHR142W, strain chs7, active compounds read low 0.983 | locus YHR200W, strain rpn10, active compounds read low 0.99 | locus YIL066C, strain RNR3, active compounds read low 0.971 | locus YIL073C, strain SPO22, active compounds read low 1.02 | locus YIL125W, strain kgd1, active compounds read low 0.99 | locus YIR030C, strain dcg1, active compounds read low 0.972 | locus YJL092W, strain hpr5, active compounds read low 0.984 | locus YJL095W, strain BCK1 (second series), active compounds read low 0.996 | locus YJL095W, strain BCK1, active compounds read low 1.03 and 0.998 | locus YJL115W, strain asf1, active compounds read low 0.975 | locus YJL129C, strain trk1, active compounds read low 0.939 | locus YJL134W, strain LCB3, active compounds read low 0.979 | locus YJL154C, strain vps35, active compounds read low 0.994 | locus YJL164C, strain tpk1, active compounds read low 0.994 | locus YJL166W, strain qcr8, active compounds read low 0.971 | locus YJL168C, strain set2, active compounds read low 0.999 | locus YJL187C, strain SWE1 (second series), active compounds read low 0.978 | locus YJL187C, strain SWE1, active compounds read low 0.988 | locus YJR043C, strain POL32, active compounds read low 0.995 | locus YJR066W, strain TOR1, active compounds read low 0.93
